Compound activity deposited in PubChem BioAssay by National Center for Advancing Translational Sciences (NCATS).
VP16 counter: Gal4-VP16 reporter inhibition counter-screen; Drosophila S2 Gal4-VP16 UAS-luciferase, luminescence, 20 h; Potency, µM (titrated, usually from 53.6 µM), actives largely listed as inhibitors; 310,000 compounds, 3.5% hits;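 further: Gal4-VP16 expression switched on by copper sulfate through the metallothionein promoter; nearly all actives have a fitted effect of over 50% in size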
B2AR arrestin: recruits beta-arrestin to the human beta2-adrenergic receptor. 330,000 compounds, 0.02% hits. AID 492947. Potency, µM (doses to about 46.1 µM), hits mostly activators. beta-arrestin recruitment to beta2AR, cell-based reporter; further: nearly all actives have a fitted effect of over 65% in size
RORgamma inh: blocks mouse ROR gamma transcriptional activity; P51450; Drosophila S2 Gal4-RORgamma UAS-luciferase reporter, 20 h; Potency, µM (series often up to 53.6 µM), most hits filed as inhibitors; 310,000 compounds, 5.4% hits; AID 2551; further: nearly all actives have a fitted effect of over 60% in size
Target sequence (P51450 whole entry, looked up, the tested form may be a part): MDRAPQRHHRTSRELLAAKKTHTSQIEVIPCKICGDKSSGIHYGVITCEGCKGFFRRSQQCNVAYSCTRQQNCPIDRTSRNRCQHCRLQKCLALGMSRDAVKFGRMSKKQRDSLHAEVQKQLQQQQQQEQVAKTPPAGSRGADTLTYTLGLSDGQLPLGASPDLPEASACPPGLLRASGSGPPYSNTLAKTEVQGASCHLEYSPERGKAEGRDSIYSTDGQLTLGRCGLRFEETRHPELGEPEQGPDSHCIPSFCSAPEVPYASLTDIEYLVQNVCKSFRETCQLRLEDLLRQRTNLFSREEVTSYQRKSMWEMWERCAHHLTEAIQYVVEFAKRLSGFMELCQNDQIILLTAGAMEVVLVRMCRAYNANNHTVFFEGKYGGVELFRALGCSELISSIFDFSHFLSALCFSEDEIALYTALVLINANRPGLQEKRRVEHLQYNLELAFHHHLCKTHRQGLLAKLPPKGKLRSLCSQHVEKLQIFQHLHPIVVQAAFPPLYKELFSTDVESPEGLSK
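Compounds are pin-transferred onto Drosophila Schneider cells expressing a copper-inducible Gal4–ROR gamma transactivation domain fusion. After 1 hr, copper sulfate is added to 700 uM final; luciferase is read 20 hr later.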
TSHR antagonist: antagonists of human thyroid stimulating hormone receptor; P16473; TSHR-expressing cells, TSH-stimulated cAMP HTRF, 2 h; active compounds read low; activity change, negative = inhibition, % at 11.5 µM; 330,000 compounds, 0.2% hits;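 active means activity change below a set negative limit, meaning inhibition stronger than a set level, cut at about -70% in these data; inconclusive means activity change between two set negative limits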
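TSHR-expressing cells were treated with compounds, then stimulated with TSH at EC80 (4nM final) for 2 hours at 37 deg C. Cellular cAMP was measured by HTRF competition between lysate cAMP and cAMP-d2 for a cryptate-labelled anti-cAMP antibody.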
ELG1 repair inh: inhibitors of ELG1-dependent DNA repair in HEK293T cells. HEK293T ELG1-luciferase reporter, luminescence, 16 h; DNA damage induced by 5-fluorouridine. Potency, µM (top dose mostly 46.1 µM), usual class: inhibitors. 330,000 compounds, 2.3% hits. AID 504467; further: nearly all actives have a fitted effect of over 55% in size
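Cells (2,000 per well) received 5-fluorouridine plus test compound or DMSO and were incubated 16 hr at 37 °C, 5% CO2. Luciferase activity was read by luminescence 30 min after ONE-Glo addition; signal suppression marked inhibition of damage-induced ELG1 function.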
Numbers stand for hits; – = inactive; ? = inconclusive; · = no result shown; ! = not confirmed by another sample; [ ] = another dose, or the depositor's remark. Most compounds without a hit are left out; they make up all but 7.5% or so of the library. Unless noted, the call rests on the fitted dose curve; in most records, active means well fitted curve in the direction sought with a large enough effect; inconclusive means small, poorly fitted or top-dose-only effect, or another doubt; inactive means no such curve, though single readings can be large; an effect the other way counts as inactive or inconclusive.

SMILES	VP16 counter	B2AR arrestin	RORgamma inh	TSHR antagonist	ELG1 repair inh
Cc1cc(C=O)c(C)n1-c1ccc(NC2CCCC2)c([N+](=O)[O-])c1	–	–	–	-100.0	?
COc1ccc(N(CCCN2C(=O)c3cccc4cccc(c34)C2=O)C(=O)c2cccc(OC)c2)cc1	–	–	–	–	18.4µM
Cc1cccc(NC(=O)C2CCN(S(=O)(=O)c3c(C)noc3/C=C/c3ccco3)CC2)n1	–	–	?	–	13µM
CCN(CC)CCn1c2ccccc2c2cnc(N)c(C#N)c21	–	–	0.18µM	–	?
Cc1cccc(CN2CCC(C(=O)Nc3cccc(-c4cccc(F)c4)c3)CC2)n1	?	–	7.1µM	–	?
Cc1nnc(SCC(=O)c2c[nH]c3ccccc23)n1C1CC1	·	–	·	–	?
Cc1ccc(CNC(=O)c2cccc3c2C(=O)c2ccc(N4CCOCC4)cc2S3(=O)=O)cc1	·	–	·	–	12µM
O=c1c(O)c(-c2ccc(O)c(O)c2)oc2ccccc12	–	·	?	·	·
Nc1cc([N+](=O)[O-])ccc1O	13µM!	–	–	–	–
COc1ccc(-c2cn3cccnc3n2)cc1NC(=O)Nc1cc(C)ccc1C	·	–	·	–	·
CCC(C)C1NC(=O)C(Cc2ccc(O)cc2)NC(=O)C(N)CSSCC(C(=O)N2CCCC2C(=O)NC(CC(C)C)C(=O)NCC(N)=O)NC(=O)C(CC(N)=O)NC(=O)C(CCC(N)=O)NC1=O (stereo not given)	–	·	–	·	·
Cc1ccc2nc(SCC(=O)O)nc(C)c2c1	–	–	–	–	–
CC1C/C(=N\NC(N)=S)c2cc(Cl)ccc2S1 (stereo not given)	2µM	6.31µM	0.631µM	–	?
CCOC(=O)c1sc(NC(=O)c2cc(-c3ccccc3C)nc3ccccc23)c(C#N)c1C	8.9µM	–	8.9µM	–	?
COCCCNC(=S)N/N=C/c1ccc(OC)cc1	?	–	5.6µM	–	–
COc1cc2c3nnc(-c4ccccc4)c-3cn(Cc3ccccc3F)c2cc1OC	?	–	8.9µM	–	–
Cc1onc(-c2ccccc2Cl)c1C(=O)N(Cc1nc(-c2ccccc2)no1)C1CCCCC1	–	–	–	–	?
Cn1c(O)c(N=NC(=O)CNC(=O)c2ccccc2)c2ccccc21	–	–	–	–	–
Cc1ccc(/C=N/NC(=O)Cn2nc(C)c([N+](=O)[O-])c2C)o1	–	–	–	–	–
O=C(N/N=C/c1coc2ccccc2c1=O)c1ccc(Cl)cc1	–	–	–	–	–
Cc1ccc(S(=O)(=O)/N=C2/NC(=O)/C(=C\c3cc(Br)cc(Br)c3O)S2)cc1	–	–	11.2µM	-99.8	–
Cc1ccc(Cc2cnc(NC(=O)c3ccco3)s2)cc1	5.6µM	–	?	–	?
O=C(N/N=C/c1ccccc1[N+](=O)[O-])c1ccc2c(c1)OCCO2	7.1µM	–	3.5µM	–	?
COc1ccc(-c2cc(CS(=O)(=O)c3ccccc3)on2)cc1	–	–	?	–	?
CC(C)c1ccc(N(CC(=O)NCc2ccc(F)cc2)C(=O)c2csnn2)cc1	–	–	–	–	?
SMILES	VP16 counter	B2AR arrestin	RORgamma inh	TSHR antagonist	ELG1 repair inh
CCC(C)c1ccc(NC(=S)N2CCN(c3ccccn3)CC2)cc1 (stereo not given)	12.6µM	–	?	–	–
O=c1c(O)c(-c2ccccc2)oc2cccc(O)c12	7.9µM	·	4µM	·	·
CCOC(=O)CN(C(=O)COc1nc(-c2ccccc2)cc(C)c1C#N)c1ccccc1C	–	–	–	–	21µM
Cc1ccc(-c2nnc(NC(=O)Cc3ccc(F)cc3)o2)c(C)c1	1.3µM	–	1.4µM	–	–
COc1ccc(/C=N/NC(=O)CSc2ccccc2)cc1OC	?	–	–	–	–
O=C(NNC(=S)NC(=O)c1cccc([N+](=O)[O-])c1)c1ccc(Br)cc1	?	–	11µM	–	?
O=C(Cl)COCc1ccccc1	–	·	–	·	·
Cc1ccc(-c2nnc(NC(=O)CCS(=O)(=O)c3ccccc3)o2)c(C)c1	·	–	·	–	?
CC(C)CNC(=S)NC1CC2CCCC(C1)N2Cc1cccs1 (stereo not given)	–	–	11µM	–	–
FC(F)(F)c1ccccc1/C=N/n1c(C2CCCCC2)n[nH]c1=S	?	–	7.94µM	–	–
